Screening data (PubChem)
DUSP3 inh: VHR1 phosphatase inhibitors, primary screen, biochemical, absorbance, uHTS; 0.52% of 290,000 active; AID 1654, 2009; recombinant VHR phosphatase, pNPP absorbance; Dual specificity protein phosphatase 3 (Homo sapiens), P51452; inhibition, % at 13.3 µM; in the data active = inhibition above about 50%
Target sequence (P51452 whole entry, looked up): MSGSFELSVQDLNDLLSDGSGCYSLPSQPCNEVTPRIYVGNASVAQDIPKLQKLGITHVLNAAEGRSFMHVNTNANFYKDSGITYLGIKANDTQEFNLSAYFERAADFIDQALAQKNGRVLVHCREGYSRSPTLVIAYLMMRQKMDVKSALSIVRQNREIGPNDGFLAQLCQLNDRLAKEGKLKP
PrPC surface inh: inhibitors of human cell surface prion protein PrPC, primary screen, cell-based, TR-FRET. Major prion protein (Homo sapiens), P04156. 0.43% of 370,000 active. inhibition, % at 13.8 µM. TR-FRET read-out. AID 720596, 2013; in the data active = inhibition above about 24%
TcdB inh: TcdB glycohydrolase inhibitors, primary screen, biochemical, single point, plate reader. inhibition, % at 9.99 µM. TcdB glycohydrolase enzymatic assay. AID 652162, 2013. 0.24% of 350,000 active; in the data active = inhibition above about 10%
Each line names hits and unclear results; the compound was inactive in the other large screens. The list is not random: actives were taken first. Their share in the collection is about 0.82%.

COC(=O)C1=C(c2cccc(OCc3ccccc3)c2)C[C@@H]2CC[C@H]1N2C(=O)NCCCc1ccccc1	none (no result: DUSP3 inh)
Cc1cccc2cc(C#N)c(NCCNC(=S)NCCCN3CCOCC3)nc12	none (no result: TcdB inh)
Cc1ccc(-c2cc(-c3ccccc3)cc(-c3ccccc3)[n+]2-c2ccccc2)cc1	PrPC surface inh 27 (no result: DUSP3 inh)
CNC[C@H]1OCCCC[C@H](C)Oc2ccc(NC(=O)NC3CCCCC3)cc2C(=O)N([C@@H](C)CO)C[C@@H]1C	none (no result: DUSP3 inh, PrPC surface inh)
CCC(C(=O)Nc1ccc2[nH]ncc2c1)c1ccccc1 (configuration not stated)	DUSP3 inh 57
CCC(C)Oc1cc(-c2ccnc(Nc3cccc(Cl)c3)n2)ccn1 (configuration not stated)	none
COC(=O)C1=C(c2ccc(OCc3ccccc3)cc2)C[C@@H]2CC[C@H]1N2C(=O)NCCCc1ccccc1	TcdB inh 12 (no result: DUSP3 inh)
COc1ccc(OC(=O)N(C)C[C@@H]2OCc3ccccc3-c3ccccc3C(=O)N([C@H](C)CO)C[C@@H]2C)cc1	none (no result: DUSP3 inh, PrPC surface inh)
C[C@@H]1CN([C@H](C)CO)S(=O)(=O)c2ccc(-c3cccc(F)c3)cc2O[C@@H]1CN(C)S(=O)(=O)c1ccccc1	none (no result: DUSP3 inh, PrPC surface inh)
O=S(=O)(N[C@H]1CC[C@H](CCn2cc(C3CC3)nn2)O[C@H]1CO)c1ccc(Cl)cc1	none (no result: DUSP3 inh, PrPC surface inh)
O=C(NC[C@@H]1[C@@H](c2ccccc2)[C@@H](CO)N1Cc1cccnc1)C1CCCC1	none (no result: DUSP3 inh, PrPC surface inh)
C[C@@H]1CN([C@@H](C)CO)C(=O)c2cc(NS(C)(=O)=O)ccc2O[C@@H](C)CCCCO[C@H]1CN(C)S(=O)(=O)c1ccc(Cl)cc1	none (no result: DUSP3 inh, PrPC surface inh)
O=C(c1ccccc1F)N1CCN(c2ccc([N+](=O)[O-])c3cccnc23)CC1	TcdB inh 12
O=C(Cn1c(=O)oc2ccccc21)N1CCN(c2ccc(N3CCOCC3)nn2)CC1	DUSP3 inh 54
COc1ccc(C(CCN2CCOCC2)c2c(O)cc(OC)cc2OC)cc1 (configuration not stated)	none
CCCNC(=O)N1[C@H](C#N)[C@H](c2ccc(-c3ccc(C(=O)N(C)C)cc3)cc2)[C@@H]1CO	none (no result: DUSP3 inh, PrPC surface inh)
C[C@H]1CN([C@@H](C)CO)C(=O)c2ccccc2-c2ccccc2CO[C@@H]1CN(C)Cc1ccncc1	none (no result: DUSP3 inh, PrPC surface inh)
Cc1cnc([N+](=O)[O-])n1CCOC(=O)NC(=O)c1ccc(F)cc1	TcdB inh 32
O=C(NCc1ccccc1)c1ccc(CS(=O)(=O)Cc2ccc(F)cc2)o1	DUSP3 inh 60
CO[C@H]1CN(C)C(=O)c2ccc(NC(=O)c3cnccn3)cc2OC[C@@H](C)N(CCc2ccccc2)C[C@@H]1C	none (no result: DUSP3 inh, PrPC surface inh)
C=CCc1ccc2c(c1)OCO2	none (no result: DUSP3 inh)
C[C@H]1CN([C@@H](C)CO)S(=O)(=O)c2ccc(-c3cncnc3)cc2O[C@H]1CN(C)C(=O)c1ccc2c(c1)OCO2	none (no result: DUSP3 inh, PrPC surface inh)
COc1ccccc1Nc1c([N+](=O)[O-])cc(C)cc1[N+](=O)[O-]	none
CC(=O)Nc1cccc(NC(=O)c2ccc(Br)cc2)c1	TcdB inh 10
C[C@@H]1CN([C@@H](C)CO)C(=O)c2cc(/C=C/c3ccccc3)cnc2O[C@@H]1CN(C)Cc1ccc2c(c1)OCO2	none (no result: DUSP3 inh, PrPC surface inh)
CC1(C)CC(CC(=O)NC(=S)Nc2ccc([N+](=O)[O-])cc2)C(=O)O1 (configuration not stated)	none (no result: TcdB inh)
Cc1cc(=O)oc2c3c(cc(OCC(=O)NCCCn4ccnc4)c12)OC(C)(C)CC3	none
COc1ccc(S(=O)(=O)Nc2ccc3c(c2)OC[C@@H](C)N(Cc2cc(F)ccc2F)C[C@@H](C)[C@H](OC)CN(C)C3=O)cc1	none (no result: DUSP3 inh, PrPC surface inh)
COCCCN1C2=C(C(=O)CC(C)(C)C2)C(c2ccc(OC)c(OC)c2)C2=C1CC(C)(C)CC2=O	DUSP3 inh 51.3
COc1ccccc1Nc1ccc([N+](=O)[O-])cc1N	DUSP3 inh 53
O=C(Nc1ccc(O)cc1)/C(=C/c1ccco1)NC(=O)c1ccccc1	TcdB inh 17.8
CC(=O)c1cccc(OCC(=O)c2cc(C)n(-c3cc(C)on3)c2C)c1	TcdB inh 16
C[C@H](CO)N1C[C@H](C)[C@@H](CN(C)C)Oc2ncc(-c3cccnc3)cc2C1=O	none (no result: DUSP3 inh, PrPC surface inh)
COCCN1C2=C(C(=O)CC(C)(C)C2)C(c2ccc(OC)c(OC)c2)C2=C1CC(C)(C)CC2=O	none
CCS(=O)(=O)Nc1ccc2c(c1)C(=O)N(C)C[C@@H](OC)[C@@H](C)CN(C)[C@H](C)CO2	none (no result: DUSP3 inh, PrPC surface inh)
COc1ccc(C(=O)COC(=O)C(C)N2C(=O)C3C4CCC(C4)C3C2=O)cc1 (configuration not stated)	none
O=c1[nH]c2ccc(S(=O)(=O)N3CCCCC3)cc2o1	none
CC(C)c1ccc(NC2CCCN(C(=O)CCN3CCOCC3)C2)cc1 (configuration not stated)	DUSP3 inh 51
CC1CCCC(C)N1CCCNC(=O)c1ccc2c(c1)NC(=O)c1ccccc1S2 (configuration not stated)	DUSP3 inh 58
C[C@@H]1CN([C@@H](C)CO)C(=O)c2cc(NC(=O)Nc3ccccc3)ccc2O[C@@H](C)CCCCO[C@@H]1CN(C)C	none (no result: DUSP3 inh, PrPC surface inh)
O=C(C[C@H]1C=C[C@H](NC(=O)CCN2CCCCC2)[C@@H](CO)O1)Nc1ccccc1	none (no result: DUSP3 inh, PrPC surface inh)
Cc1noc(C)c1NC(=O)Nc1ccc2c(c1)C(=O)N([C@H](C)CO)C[C@H](C)[C@@H](CN(C)Cc1ccccc1)OCCCC[C@H](C)O2	none (no result: DUSP3 inh, PrPC surface inh)
C[C@H]1CCCCO[C@@H](CN(C)S(=O)(=O)c2cccs2)[C@@H](C)CN([C@@H](C)CO)C(=O)c2cc(NS(=O)(=O)c3ccccc3)ccc2O1	none (no result: DUSP3 inh, PrPC surface inh)
Cc1cccc(NC(=O)C2Cc3ccccc3CN2C(=O)OCc2ccccc2)c1C (configuration not stated)	none
CC1CC(C)CN(c2nc3c(c(=O)n(C)c(=O)n3C)n2CCSc2ncccn2)C1 (configuration not stated)	none
N#CC1=C(N)C(C#N)(C#N)[C@H](c2ccncc2)[C@H]2CN(C(=O)OCc3ccccc3)CC=C12	DUSP3 inh 54 (no result: TcdB inh)
O=C(CN1C(=O)NC2(CCCc3ccccc32)C1=O)N1CCN(C(=O)c2ccco2)CC1 (configuration not stated)	DUSP3 inh 54 (no result: TcdB inh)
Cc1ccccc1S(=O)(=O)Cc1ccc(C(=O)NCc2cccnc2)o1	none (no result: TcdB inh)
CC1(C)Cc2nc(-c3ccccc3)nc(SCC(=O)N3CCOCC3)c2CO1	none
CC(C)(C)OC(=O)N1CC=C2C(C#N)=C(N)C(C#N)(C#N)[C@H](c3cccnc3)[C@H]2C1	none (no result: TcdB inh)
Cc1ccccc1S(=O)(=O)Cc1ccc(C(=O)NCc2ccccc2)o1	DUSP3 inh 57
C[C@H]1CN([C@@H](C)CO)C(=O)c2cc(NC(=O)c3ccncc3)ccc2O[C@H]1CN(C)C(=O)NC1CCCCC1	none (no result: DUSP3 inh, PrPC surface inh)
Cc1noc(C)c1NC(=O)Nc1ccc2c(c1)C(=O)N([C@@H](C)CO)C[C@@H](C)[C@H](CN(C)C(=O)NC(C)C)OCCCC[C@H](C)O2	none (no result: DUSP3 inh, PrPC surface inh)
O=C(Nc1ccc(C(=O)O)cc1)/C(=C\c1ccco1)NC(=O)c1ccc(Br)cc1	none (no result: DUSP3 inh)
O=C(C[C@H]1C[C@H]2c3cc(NC(=O)c4ccc5c(c4)OCO5)ccc3O[C@H]2[C@H](CO)O1)NCC(F)(F)F	none (no result: DUSP3 inh, PrPC surface inh)
COc1ccc(CN2CCC(Oc3ccc(C(=O)NCc4ccccn4)cc3)CC2)c(F)c1	DUSP3 inh 57
CC[C@H](C)[C@@H]1NC(=O)c2cc([N+](=O)[O-])cc(I)c2NCC[C@@H](C(N)=O)NC(=O)[C@H](CCCN=C(N)N)NC1=O	TcdB inh 10
COc1ccc(C(=O)N/C(=C/c2cccs2)C(=O)NCCCn2ccnc2)cc1OC	DUSP3 inh 53 (no result: TcdB inh)
